# Measurements taken from the supplement of paper PMC13380429.
# A number with no mark means an inactive call.
# Tested on: Vero E6 infected with SARS-CoV-2
# Assay: inhibition of SARS-CoV-2 cytopathic effect; higher = more antiviral protection, active = above 15
# Conditions: 48 h
Structure (SMILES),inhibition of SARS-CoV-2 cytopathic effect (1 nM) [%],inhibition of SARS-CoV-2 cytopathic effect (8.33 nM) [%],inhibition of SARS-CoV-2 cytopathic effect (100 nM) [%],inhibition of SARS-CoV-2 cytopathic effect (833.33 nM) [%],inhibition of SARS-CoV-2 cytopathic effect (10000 nM)
c1ccc(C(O[C@@H]2CCCN(CCc3ccc4c(c3)OCO4)C2)c2ccccc2)cc1 [zamifenacin],0.36,3.7,0.93,-1.42,-1.64%
CC(C)C[C@H](NC(=O)[C@@H]1CCCN1)C(=O)NCC(N)=O [prolylleucylglycinamide],0.63,2.46,1.44,0.51,1.22%
CC(C)(Oc1ccc(Cl)cc1)C(=O)OCCOC(=O)c1cccnc1 [etofibrate],0.78,2.82,0.41,0.22,-10.1%
CN1[C@@H]2CC[C@H]1C[C@@H](OC(=O)c1c[nH]c3ccccc13)C2 [tropisetron],-1.26,-1.1,1.21,1.27,-1.17%
CCN(CC)CCO[C@H]1CC[C@@]2(C)C(=CC[C@@H]3[C@@H]2CC[C@]2(C)C(=O)CC[C@@H]32)C1,1.95,2.95,1.19,3.83,19.6% (active)
C=C[C@@H]1C[C@]1(NC(=O)[C@@H]1C[C@@H](Oc2ncc(OC)c3ccc(Cl)cc23)CN1C(=O)[C@@H](NC(=O)OC(C)(C)C)C(C)(C)C)C(=O)NS(=O)(=O)C1CC1 [asunaprevir],-0.2,0.38,3.96,2.81,-1.88%
Nc1nc(-c2ccc(Cl)c(Cl)c2)c(-c2ccncc2)s1,-1.24,1.18,-2.7,-2.03,-0.28%
CN[C@H](CNC(=O)N1CCC[C@@H]([C@@H](OCCNC(=O)OC)c2cccc(Cl)c2)C1)C[C@H]1CCCOC1,1.34,-1.3,1.14,-0.1,3.16%
c1ccc(-c2ccc(C(c3ccccc3)n3ccnc3)cc2)cc1 (stereo not given) [bifonazole],3.05,3.28,4.39,-11.6,15.4% (active)
NC(=O)c1ccc(N(C(N)=O)c2c(F)cccc2F)nc1-c1ccc(F)cc1F,-0.41,-1.25,-4.38,-0.33,-1.52%
NS(=O)(=O)NCCNc1nonc1/C(=N/O)Nc1ccc(F)c(Br)c1,-1.72,-0.99,-3.11,3.1,-1.01%
Clc1ccc(-c2nc3sccn3c2/C=N/OCc2ccc(Cl)c(Cl)c2)cc1,-0.5,-0.99,-1.16,-0.11,0.21%
CCCCCCOc1ccccc1C(N)=O [exalamide],-5.16,-3.3,-2.73,-0.34,-3.76%
CN1CC[C@@]2(C)c3cc(O)ccc3N(C)[C@@H]12 [eseroline-(-)],0.81,0.96,2.54,3.07,6.49%
Cc1cc(I)ccc1Nc1c(C(=O)NOCC2CC2)cc(F)c(F)c1F,0.41,5.24,7.71,-0.67,-4.88%
O=c1ncn2nc(Sc3ccc(F)cc3F)ccc2c1-c1c(Cl)cccc1Cl,1.28,-0.16,-1.32,1.03,1.38%
O=C(O)C1=CCNCC1 [isoguvacine],0.65,0.98,0.98,3.23,2.12%
Fc1ccc2nc(CCC#Cc3ccccn3)cn2c1 [dipraglurant],0.01,0.17,0.87,1.2,2.02%
COC(=O)Nc1nc2cc(Sc3ccccc3)ccc2[nH]1 [fenbendazole],0.07,-1.31,0.21,0.61,-0.61%

Structure (SMILES),inhibition of SARS-CoV-2 cytopathic effect (1 nM) [%],inhibition of SARS-CoV-2 cytopathic effect (8.33 nM) [%],inhibition of SARS-CoV-2 cytopathic effect (100 nM) [%],inhibition of SARS-CoV-2 cytopathic effect (833.33 nM) [%],inhibition of SARS-CoV-2 cytopathic effect (10000 nM)
O=[N+]([O-])C(Br)(CO)CO [bronopol],-0.93,-3.53,0.32,0.51,-1.05%
O=C(O)c1cn(C2CC2)c2cc(N3CCNCC3)c(F)cc2c1=O [ciprofloxacin],-2.01,-1.59,0.61,-0.98,-2.99%
N#CC1(c2ccc(NC(=O)c3cccnc3NCc3ccncc3)cc2)CCCC1 [apatinib],1.27,0.67,0.81,0.23,-0.18%
O=c1c(O)c(-c2cc(O)c(O)c(O)c2)oc2cc(O)cc(O)c12 [myricetin],-0.44,0.2,3.15,5.8,0.05%
CC[C@@H]1/C=C(\C)C[C@H](C)C[C@H](OC)[C@H]2O[C@@](O)(C(=O)C(=O)N3CCCC[C@H]3C(=O)O[C@H](/C(C)=C/[C@@H]3CC[C@@H](O)[C@H](OC)C3)[C@H](C)[C@@H](O)CC1=O)[C@H](C)C[C@@H]2OC [ascomycin],1.02,2.65,2.8,2.76,1.33%
O=C(c1ccc(F)c(F)c1Nc1ccc(I)cc1F)N1CC(O)([C@@H]2CCCCN2)C1 [cobimetinib],-0.38,-3.42,-9.73,-11.8,-12.2%
CCOc1ccc(C[C@H]2NC(=O)CCSSC[C@@H](C(=O)N3CCC[C@H]3C(=O)N[C@@H](CCCN)C(=O)NCC(N)=O)NC(=O)[C@H](CC(N)=O)NC(=O)[C@H]([C@@H](C)O)NC(=O)[C@H]([C@@H](C)CC)NC2=O)cc1 [atosiban],1.81,-1.47,-2.35,-0.16,0.37%
CCOC(=O)CCC(=O)O[C@H]1[C@H](O[C@@H]2[C@@H](C)[C@H](O[C@H]3C[C@@](C)(OC)[C@@H](O)[C@H](C)O3)[C@@H](C)C(=O)O[C@H](CC)[C@@](C)(O)[C@H](O)[C@@H](C)C(=O)[C@H](C)C[C@@]2(C)O)O[C@H](C)C[C@@H]1N(C)C [erythromycin-ethylsuccinate],0.01,0.11,0.57,0.29,-0.24%
Cc1ccc2c(c1)C(=O)[C@]1(O)CCN(c3ccccc3)C1=N2 (racemic) [blebbistatin-(+/-)],0.35,-0.695,-1.93,-1.36,-2.33%
O=C(O)Cn1c(C(=O)Nc2nc(-c3ccccc3Cl)cs2)cc2ccccc21,0.3,-0.21,0.61,-0.36,-0.66%
O=C(c1cccc(Br)c1)N1CCC(N2CCCC2)CC1,-0.38,1.79,-0.46,2.16,-0.32%
Fc1ccc(CNc2ncnc3ccc(F)cc23)cc1 [spautin-1],-1.85,-0.71,-0.05,-0.85,-1.95%
Nc1nccc(-c2ccc3noc(-c4ccc(Cl)cc4)c3c2)n1 [PIM-1-Inhibitor-2],0.72,-0.19,3.66,0.83,0.56%
CCCCc1ccc(C(N)=O)nc1 [bupicomide],2.98,0.4,-0.52,-0.04,3.08%
COc1cc(COc2cc(N)c(Cl)cc2C(=O)CCC2CCN(CCNS(C)(=O)=O)CC2)cc(OC)c1,0.91,2.62,-0.09,2.63,28.3% (active)
C[C@](N)(Cc1ccc(O)c(O)c1)C(=O)O [methyldopa],-0.96,0.87,-0.52,-1.66,0.52%
CCCCc1ccc(O)cc1O [rucinol],-2.6,-3.11,2.12,-0.13,0.4%
COc1cc2c(cc1OC)C1CC(=O)C(CC(C)C)CN1CC2 (stereo not given) [tetrabenazine],-2.11,0.64,1.22,2.22,0.85%
CC(Oc1c(Cl)cccc1Cl)C1=NCCN1 (stereo not given) [lofexidine],3.3,3.14,5.17,7.76,1.15%
